# Bioassay records: PubChem, National Center for Advancing Translational Sciences (NCATS)
# Hits are enriched below; roughly 7.4% of the tested compounds scored in any of these assays.
# Rab9 prom act – activators of Rab9 promoter | Huh7 Rab9 promoter-luciferase reporter, luminescence, 24 h | Potency, µM (titrated, usually from 9.22 µM), inactives show top-dose activation, negative = inhibition, actives largely listed as activators | 2.8% of 320,000 active | AID 485297; also: % of control where 0% means no effect; nearly all actives have a fitted effect of over 60% in size
#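 Measured in stably transfected Huh7 cells bearing a Rab9 promoter–luciferase construct: 24 h compound treatment at 37 °C, followed by luminescence detection.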
# NPC1 promoter act – activates the NPC1 promoter; Potency, µM (titrated, usually from 9.22 µM), for inactives: at the top dose activation, most hits filed as activators; Huh7 NPC1 promoter luciferase reporter, 24 h; 2.4% of 320,000 active; also: % of control where 0% means no effect; nearly all actives have a fitted effect of over 60% in size
#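 Luciferase expression driven by the NPC1 promoter was measured in stably transfected Huh7 cells after a 24 h compound incubation, using a luciferase reagent and a luminescence read.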
# KinaseGlo FLuc – Kinase-Glo luciferase inhibition (counter-screen) | Q27757 | Kinase-Glo luciferase, ATP luminescence, 8 min | Potency, µM (doses to about 38.3 µM), without a hit: at the highest dose activity change, negative = inhibition, most hits filed as inhibitors | 0.28% of 200,000 active; also: % is scaled to controls: 0 for no effect and ±100 for the full control effect; nearly all actives have a fitted effect of over 60% in size
#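 Kinase-Glo luciferase light output from ATP and luciferin was measured with 10 uM ATP, within the enzyme's linear range. Buffer: 50 mM imidazole pH 7.2, 50 mM KCl, 7 mM MgCl2, 0.01% Tween 20, 0.05% BSA; luminescence read after 8 min at ambient temperature.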
# SMN2 splice enh – increases expression of the SMN2 splice variant | HEK293 SMN2-luciferase splicing reporter, luminescence, 30-36 h | 2.8% of 210,000 active | Potency, µM (doses to about 46.1 µM), without a hit: at the highest dose activity change, positive = activation, hits mostly activators; also: % of control where 0% means no effect; nearly all actives have a fitted effect of over 55% in size
#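 HEK293 cells carry an SMN2 minigene-luciferase reporter in which exon 7 inclusion puts luciferase in frame. Cells were seeded at 2000 cells/well, attached for 10-12 hours, then exposed to compounds for 30-36 hours at 37C before ONE-Glo luminescence.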
# FLuc modulator – inhibits or activates purified firefly luciferase, miR-21 counter-screen; P08659; 6.9% of 360,000 active; purified FLuc, Km substrates, luminescence inhibition; Potency, µM (top dose mostly 57.5 µM), for inactives: at the top dose activity change, negative = inhibition, actives largely listed as inhibitors;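 also: plate controls were vehicle for no effect and reference inhibitor for full effect; nearly all actives have a fitted effect of over 55% in size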
# Target sequence (P08659 whole entry, looked up): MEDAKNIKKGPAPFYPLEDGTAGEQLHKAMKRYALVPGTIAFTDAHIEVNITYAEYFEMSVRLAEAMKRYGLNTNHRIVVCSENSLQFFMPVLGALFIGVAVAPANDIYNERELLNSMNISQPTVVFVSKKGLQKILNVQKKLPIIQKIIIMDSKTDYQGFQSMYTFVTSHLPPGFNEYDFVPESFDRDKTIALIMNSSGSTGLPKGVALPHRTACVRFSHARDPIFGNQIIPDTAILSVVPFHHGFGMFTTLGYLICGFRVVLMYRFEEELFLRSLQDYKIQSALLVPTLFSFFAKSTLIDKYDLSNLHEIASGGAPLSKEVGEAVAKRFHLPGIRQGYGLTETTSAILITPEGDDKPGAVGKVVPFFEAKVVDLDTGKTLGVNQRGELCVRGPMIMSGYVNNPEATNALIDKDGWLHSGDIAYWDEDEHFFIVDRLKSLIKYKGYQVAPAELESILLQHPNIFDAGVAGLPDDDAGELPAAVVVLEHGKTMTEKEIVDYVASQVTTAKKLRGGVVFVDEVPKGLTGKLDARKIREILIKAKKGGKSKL
#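 Purified P. pyralis luciferase (10nM final) with 10uM D-luciferin and 10uM ATP (Km levels) in 50mM Tris acetate pH 7.5, 10mM Mg acetate, 0.01% Tween-20, 0.05% BSA; qHTS 6-point titration, ~60 µM downward; luminescence read.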
# ELG1 genotoxic – genotoxicity induction in ELG1-luciferase HEK293T cells | Potency, µM (top dose mostly 46 µM), inactives show at the highest dose activity change, positive = activation, actives largely listed as activators | HEK293T ELG1-luciferase reporter, luminescence, 16 h | AID 504466 | 1.3% of 330,000 active; also: % of control where 0% means no effect; nearly all actives have a fitted effect of over 60% in size
#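 Genotoxicity was scored as increased ELG1-luciferase reporter signal, measured by ONE-Glo luminescence (30 min, room temperature). Compound or vehicle exposure of the HEK293T reporter cells lasted 16 hr at 37°C.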
# The depositor's hits bear a star; u = inconclusive; x = no result shown; [ ] = another dose, or the depositor's remark. Calls follow the shape of the dose curve; as a rule, active = well fitted curve in the direction sought with a large enough effect; inconclusive = small, poorly fitted or top-dose-only effect, or another doubt; inactive = no such curve, though single readings can be large; an effect the other way counts as inactive or inconclusive. Potency is read from the fitted curve at half-maximal effect.
SMILES,Rab9 prom act,NPC1 promoter act,KinaseGlo FLuc,SMN2 splice enh,FLuc modulator,ELG1 genotoxic
CCc1nn(CC(=O)NCC(C)c2ccccc2)c(=O)c2cc3c(OC)cccc3n12 (stereo not given),x,x,x,1%,0%,x
CCCOCC(C)OCC(C)O (stereo not given),x,x,x,4%,x,x
COc1ccc2nc(NC(=O)CSC3=NCCS3)sc2c1,u,u,-3%,-7%,17µM*,-1%
CCCc1nnc(NC(=O)c2cc3ccccc3oc2=O)s1,2%,8%,-2%,12%,0%[2.3 µM],6%
Cc1ccc(-c2cc(C(=O)N3CCCC(C(F)(F)F)C3)c3ccccc3n2)o1 (stereo not given),9%,3%,x,x,12µM*,-2%
CCOc1cc(/C=C2/COc3ccccc3C2=O)ccc1OCC(=O)N(C)C,1%,-8%,2%,-54%,-13%,-14%
COc1ccccc1C(=O)Nc1ccc(OCC(=O)N2C(C)CCCC2C)cc1 (stereo not given),9%,1%,x,x,8.5µM*,3%
Cc1ccc(-n2ncc3c(NCCCN4CCOCC4)ncnc32)cc1Cl,x,x,x,x,9.5µM*,x
O=C(OCc1nnc(-c2ccc(Cl)cc2)o1)c1ccncc1,-3%,8%,-9%,-1%,u,-2%
Cc1cc(N/N=C/c2ccc3c(c2)OCO3)nc2ccccc12,2.5µM*,u,x,x,2.7µM*,14%
CCCCc1ccc(NC(=O)C2CCCO2)cc1 (stereo not given),2.2µM*,1.6µM*,-2%,10µM*,13µM*,u
O=c1c2ccccc2nnn1CSc1nnc2sc3ccccc3n12,0.32µM*,0.4µM*,-27%,2.2µM*,1.9µM*,u
CCCN(C(=O)CCc1nc(-c2ccc(C)cc2)no1)c1ccc(OCC)cc1,x,x,x,-24%,-2%,x
Cc1cc(=O)oc(C)c1C(=O)OCC(=O)c1ccc(Br)cc1,12%,1%,-3%,-18%,9.5µM*,-1%
O=C(CSc1nc(-c2ccccc2)nc2ccccc12)Nc1cccc(C(=O)O)c1,2%,-4%,2%,8%,19µM*,3%
CCOC(=O)c1sc(=NC(=O)c2ccco2)n(C)c1C,u,-12%,-4%,14µM*,15µM*,4%
CN(Cc1c(F)cccc1Cl)C(=O)CNC(=O)c1cccs1,u,4µM*,x,x,u,u
CN1CC[C@@]2(CCCN(C(=O)c3cccc(F)c3)C2)C1,x,x,-5%,-1%,x,x
CCCCCn1c(=O)[nH]c2cc(C(=O)NCc3ccc(OC)cc3)ccc2c1=O,x,x,x,-3%,0%,x
Cc1cccc(NC(=O)Cn2nc(-c3ccccc3)c3cnc4ccccc4c32)c1,x,x,x,x,0%,x
CCc1ccc2oc(-c3cc(NC(=O)c4cc([N+](=O)[O-])ccc4N4CCOCC4)ccc3Cl)nc2c1,x,x,x,6%,u,x
COC(=O)c1ccccc1NC(=O)Cc1nc(-c2ccc(OC)cc2)no1,x,x,x,x,-18%,x
Cc1ccc2oc(C(=O)Nc3nnc(C)s3)c(C)c2c1,1.4µM*,3.2µM*,-5%,16µM*,1.7µM*,5.8µM*
COc1ccc(-c2nc(NC(=O)CSc3nnc4ccccn34)ns2)cc1,2%,30%,2%,18%,12µM*,-6%
CCC(Sc1nc2ccccc2o1)C(=O)O (stereo not given),5%,-1%,0%,-4%,u,4%
SMILES,Rab9 prom act,NPC1 promoter act,KinaseGlo FLuc,SMN2 splice enh,FLuc modulator,ELG1 genotoxic
O=C1C(c2ccc(C(F)(F)F)cc2)=C(Nc2ccc(Cl)cc2)c2ccccc21,x,x,x,6%,2%,x
COc1cccc(N(C(=O)c2nc3nccc(C)n3n2)c2nc3ccccc3s2)c1,2µM*,u,3%,10µM*,11µM*,u
COc1ccc(CNC(=O)CSc2ncc3c(n2)-c2cc(Cl)ccc2N(C)S3(=O)=O)cc1,x,x,x,x,0%,x
COc1nc(-c2ccccc2)ccc1-c1noc(-c2ccco2)n1,4µM*,u,-2%,13µM*,8.5µM*,21µM*
CC1(C)O[C@H]2C[C@@H]3[C@H]4CCC5=CC(=O)CC[C@@]5(C)[C@]4(F)[C@@H](O)C[C@@]3(C)[C@@]2(C(=O)CCl)O1,x,x,1%[17.1 µM],-6%[20.6 µM],x,x
COCCn1c(C)cc(C(=O)COC(=O)c2cc3c(s2)CCC3)c1C,4µM*,3.5µM*,-4%,-8%,11µM*,u
O=C(c1ccc2c(c1)OCCO2)N(Cc1cccnc1)c1nc2ccc(F)cc2s1,x,x,x,x,17µM*,x
COc1ccccc1Cc1nc2ccccc2nc1SCC(=O)N1CCC(C)CC1,x,x,x,x,-11%,x
CCOc1ccc(-c2nc3c(c(SCC(=O)N4CCCCC4)n2)Cc2cc(C)ccc2O3)cc1,x,x,x,1%,1%,x
Oc1ccc(/C=N/Nc2cccc(Cl)n2)c(O)c1,8%,u,x,x,5.4µM*,u
COc1ccc(NC(=O)N2CCCC3(CCN(S(C)(=O)=O)CC3)C2)cc1,x,x,-3%,1%,x,x
O=C(/C=C/c1ccc([N+](=O)[O-])cc1)/C=C/c1ccco1,2%,-5%,x,x,4.3µM*,0%
COc1ccc(OC)c(NC(=O)CN2C(=O)CC(C)Sc3ccccc32)c1 (stereo not given),x,x,x,3%,1%,x
CSc1nc(N)c2ncn([C@@H]3O[C@H](COP(=O)(O)OP(=O)(O)OP(=O)(O)O)[C@H](O)[C@H]3O)c2n1,x,x,u,25%,x,x
O=Cc1cn(-c2ccccc2)nc1-c1ccc2c(c1)OCCO2,17%,11%,2%,13µM*,4.8µM*,10%
CNC(=O)Nc1ccccc1C(=O)NCc1ccccc1,0%,1%,-2%,-9%,0%,2%
c1csc(-c2nc3c4ccccc4c4ccccc4c3[nH]2)c1,-7%,-4%,-4%,-10%,15µM*,-13%
CCn1nnc(NC(=O)c2cccc(-c3cc4ccccc4oc3=O)c2)n1,2.5µM*,u,1%,13µM*,15µM*,u
Cn1nnc(NC(=O)c2ccc3ccccc3c2)n1,27%,12%,-1%,4%,15µM*,17%
O=C(/C=C/c1ccc2c(c1)OCO2)N1CCOCC1,26%,19%,-4%,x,17µM*,11%
NNC(=O)COc1cccc2cccnc12,1%,-2%,4%,2%,-5%,-2%
C/C(=N\Nc1nc(C)cc(-c2ccccc2)n1)c1ccccc1,-6%,20%,x,x,2.7µM*,-4%
O=C(COc1ccccc1)Nc1ccccc1OCc1cc(=O)n2ccccc2n1,x,x,x,x,-5%,x
COCCNC(=O)c1ccc2c(c1)CCN2S(C)(=O)=O,0%,0%,4%,-11%,3%,2%
CN(C(=O)C1CCOC1)c1nnc(-c2ccccn2)s1 (stereo not given),u,30%,-3%,80%,15µM*,21µM*
COc1cccc2cc(C(C)=O)c(=O)oc12,-1%,-1%,0%,11%,3%[2.3 µM],2%
CCOc1ccccc1CNC(=O)c1cccc(NC(=O)c2nsc3ccccc23)c1,x,x,x,x,6µM*,x
C=C1c2ccccc2O[C@H](C(=O)OCC)[C@@H]1CCC(C)C (tested in a mixture with another compound),x,x,-2%[39.9 µM],x,x,x
